PubChem BioAssay (NCI)
The panel holds about 83,000 compounds, 20% with a hit somewhere; the sample as a whole holds those more often.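 The endpoint reported here, percent growth, reads 100 for growth as untreated, 0 for no net growth and -100 for all cells dead.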 Values without a mark were called inactive. Active and inactive are the calls of the source. How the source made its calls: active means growth percent below 10; inactive means the rest.

Columns and labels:
Assay in all cases: NCI-60 one-dose screen, 48 h (100 = growth as untreated, 0 = no growth, -100 = all killed)
Settings in all cases: 10 µM unless noted
NCI-H23 lung = test system: NCI-H23 lung
NCI-H226 lung = test system: NCI-H226 lung
NCI-H322M lung = test system: NCI-H322M lung
HOP-62 NSCLC = test system: HOP-62 NSCLC
NCI-H460 lung = test system: NCI-H460 lung
HOP-92 NSCLC = test system: HOP-92 NSCLC
NCI-H522 lung = test system: NCI-H522 lung
A549/ATCC NSCLC = test system: A549/ATCC NSCLC
786-0 renal = test system: 786-0 renal
COLO 205 colon = test system: COLO 205 colon

SMILES | growth (NCI-H23 lung) | growth (NCI-H226 lung) | growth (NCI-H322M lung) | growth (HOP-62 NSCLC) | growth (NCI-H460 lung) | growth (HOP-92 NSCLC) | growth (NCI-H522 lung) | growth (A549/ATCC NSCLC) | growth (786-0 renal) | growth (COLO 205 colon)
O=[N+]([O-])c1cccc(-c2nc3sccn3c2-c2ccnc(NCCCNS(=O)(=O)c3ccc(F)cc3)n2)c1 | -7.3% (active) | -3.92% (active) | 26.8% | 12.5% | 10.5% | 46.2% | 0.116% (active) | 9.67% (active) | 44.2% | 4.52% (active)
COc1ccc(C(=O)COc2ccc(/C=C3\Oc4ccc(Cl)cc4C3=O)cc2)cc1 | 67.6% | 92% | 96.6% | 100% | 111% | 48.9% | 80.5% | 95.1% | 106% | 96%
O=C(CN1CCN(c2cc3c(cc2F)c(=O)c(C(=O)N/N=C/c2ccccc2)cn3C2CC2)CC1)N/N=C\c1ccccc1 | 94.5% | 81.3% | 85.4% | 109% | 66.3% | 76% | 76.5% | 69.9% | 90.4% | 99.6%
CN(C)C(=O)c1cc2cnc(Nc3ccc(-c4csc5c(=O)cc(N6CCNCC6)oc45)cc3)nc2n1C1CCCC1 | 0.906% (active) | 16.1% | 23% | 21.4% | 7.5% (active) | 31.3% | 46.5% | 2.05% (active) | 7.89% (active) | 11%
O=C(O)c1ccc(=O)[nH]n1 | 103% | 107% | 117% | 111% | 112% | 87.9% | 106% | 116% | 116% | 111%
COc1ccc(S(=O)(=O)NCCNc2nccc(-c3c(-c4cccc([N+](=O)[O-])c4)nc4sccn34)n2)cc1 | 93.1% | 82.2% | 97.5% | 99.3% | 87.3% | 87.5% | 86% | 80.2% | 87.9% | 95.1%
CC1CN(Cc2ccco2)C(=S)N(c2ccccc2)C1=O (stereo not given) | 108% | 97.3% | 99.4% | 88.1% | 98.5% | 92.7% | 92.9% | 110% | 103% | 128%
CC1=C(NCCN2CCCC2)C(=O)c2c(OCc3ccc(F)c(Cl)c3)cccc2C1=O | 69.8% | 90.4% | 64.3% | 68.8% | 57.7% | 57.1% | 76% | 78.3% | 63.6% | 69.5%
Fc1ccc(Cc2ccc(F)cc2)cc1 | 102% | 99.9% | 105% | 106% | 108% | 100% | 90% | 103% | 107% | 108%
CCCCCCCCCCCCCCCCCCNC(=O)[C@H]1CSC(c2ccc(F)c(OC)c2)N1 (stereo not given in full) | 5.24% (active) | -69% (active) | -22.2% (active) | -97.6% (active) | -77.7% (active) | -5.83% (active) | 7.12% (active) | -12.9% (active) | -10.6% (active) | 20.1%
O=C(/C=C/c1ccc(Cl)cc1)/C=C/c1cc2ccccc2[nH]c1=O | 68% | 93.5% | 105% | 39.4% | 94.4% | 92.5% | 46.4% | 46.5% | 88.5% | 40.8%
COc1cccc2c1C(=O)c1c(O)c3c(c(O)c1C2=O)C[C@@](O)(/C(C)=N/NC(=O)c1ccc(Cl)cc1)C[C@@H]3OC1CC(N)C(O)C(C)O1 (stereo not given in full) | -39.7% (active) | -39.4% (active) | -35.3% (active) | -17% (active) | -21.8% (active) | -6.16% (active) | -70.1% (active) | -32.8% (active) | -6.44% (active) | -81.4% (active)
C=CCSc1nnc(-c2ccc(C(C)(C)C)cc2)n1-c1cccc(C(F)(F)F)c1 | 35.4% | 44.7% | 77.7% | 67.3% | 29.3% | 28.9% | 37.3% | 21.2% | 30.4% | 41.1%
CCCCNC(=O)NS(=O)(=O)c1ccc(N2N=C(c3cc(C)ccc3C)CC2c2cc(OC)c(OC)c(OC)c2)cc1 (stereo not given) | -26.1% (active) | 75.2% | 66.7% | 53.8% | 57.5% | 62.4% | 53.7% | 32.6% | 47.9% | 44.7%
O=c1c2cccc3c(Nc4c(F)cccc4F)ccc(c32)c2nc3ccccc3n12 | 85.8% | 75.1% | 86.8% | 85.6% | 72.7% | 64.2% | 83% | 82.4% | 100% | 84.9%
CN1/C(=C\C=C\C2=[N+](C)c3ccccc3C2(C)C)C(C)(C)c2ccccc21 | -6.67% (active) | 5.56% (active) | 8.56% (active) | 3.55% (active) | 0.247% (active) | -18.1% (active) | -41.7% (active) | 6.73% (active) | 2.93% (active) | -88.5% (active)
COc1ccccc1/C=C(/C(=O)c1ccccc1)c1ccccc1 | 95.4% | 107% | 115% | 114% | 93.6% | 75.7% | 106% | 97.4% | 103% | 122%
Nc1cc(O)cc2cccnc12 | 53.1% | 94.4% | 104% | 86.6% | 67.6% | 103% | 50.6% | 86.3% | 105% | 113%
COc1ccc(/C(=C/c2ccc3ccccc3c2)c2nn[nH]n2)cc1OC | 31.5% | 81.1% | 40.1% | 27.8% | 14.1% | 5.89% (active) | -2.85% (active) | 25.4% | 40.4% | -2.4% (active)
COC1/C=C\OC2(C)Oc3c(C)c(O)c4c(O)c(c(CN(C)CCO)c(O)c4c3C2=O)NC(=O)/C(C)=C\C=C/C(C)C(O)C(C)C(O)C(C)C(OC(C)=O)C1C (stereo not given) | 91.9% | 104% | 97.8% | 89.7% | 103% | 115% | 87.8% | 116% | 95.9% | 108%
CCN(CC)CC(O)CNc1c2ccc([N+](=O)[O-])cc2nc2cc(OC)c(OC)cc12 (stereo not given) | -27.2% (active) | -39.1% (active) | -43.5% (active) | -51% (active) | -49.6% (active) | -57.4% (active) | -65.6% (active) | -22% (active) | -8.36% (active) | -71% (active)
Cn1c2c(Cl)c(Cl)ccc2c2ccn3c(=O)c4ccccc4nc3c21 | 89% | 90.8% | 90.9% | 68% | 104% | 92.7% | 84.8% | 108% | 99.2% | 100%
O=C(CN1CCN(c2cc3c(cc2F)c(=O)c(C(=O)O)cn3C2CC2)CC1)Nc1nc(-c2ccc(Cl)cc2)cs1 | 16.5% | 43.3% | 28.1% | 25.7% | 6.86% (active) | -5.35% (active) | 6.46% (active) | 11.4% | 29.1% | 63.2%
Cc1ccc(/C=C2\Oc3cc(OCC(=O)c4ccc(Cl)cc4)ccc3C2=O)cc1 | 90.1% | 109% | 103% | 104% | 120% | 88.2% | 103% | 90.1% | 107% | 111%
Cl/C(=N\Nc1ccccc1)c1ccccc1 | 91.4% | 91% | 75.4% | 96% | 106% | 97.9% | 72.8% | 85.4% | 102% | 98.4%
O=C1/C(=C/c2ccc(F)cc2)CN(C(=O)CCN2CCC(=NO)CC2)C/C1=C\c1ccc(F)cc1 | -26.5% (active) | 72.8% | -11.8% (active) | -37.7% (active) | -26.9% (active) | -5.42% (active) | -72.6% (active) | 28.4% | -44.7% (active) | -81.9% (active)
O=C(Cc1ccccc1)c1ccc(Cl)cc1 | 95.4% | 99% | 108% | 100% | 109% | 104% | 93.8% | 69.3% | 94.5% | 125%
